# A number with no mark means an inactive call. Records with an inconclusive call do not appear. Where a call stands in place of a potency, no number is given. Active and inactive are the calls of the source. Unless noted, the call rests on the fitted dose curve; in most records, active means well fitted curve in the direction sought with a large enough effect in the repeat runs; inconclusive means weak or mixed curves; inactive means no such curve, though single readings can be large; an effect the other way counts as inactive or inconclusive.
# Columns and labels:
# [1] = qHTS RealTime-Glo MT Cell Viability Assay in HEK293 cells - 0 hour (AID 1224880); further: nearly all actives have a fitted effect of over 45% in size; further: potency means the concentration at half of the fitted maximal effect
# Outline: (§1)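 Viable HEK293 cells reduce a cell-permeant prosubstrate; the product diffuses out and is consumed by NanoLuc in the medium to give light. Compounds went in after a 5 h incubation and plates were read over the treatment course.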
# [2] = A CellTox Green Cytotoxicity Assay to monitor cytotoxicity in HEK293 cells - 32 hour (AID 1224881); further: nearly all actives have a fitted effect of over 40% in size; further: potency means the concentration at half of the fitted maximal effect
# Outline: (§2)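 Fluorescence intensity, read at 0, 8, 16, 24, 32 and 40 h of compound treatment, reflected dye binding to DNA of dead HEK293 cells; compounds (23 nL, DMSO) were added 5 h after plating cells with reagent.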
# [3] = A CellTox Green Cytotoxicity Assay to monitor cytotoxicity in HepG2 cells - 0 hour (AID 1224882); further: nearly all actives have a fitted effect of over 35% in size; further: potency means the concentration at half of the fitted maximal effect
# Outline: (§3)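 Using 1536-well format, dye-containing HepG2 suspension was seeded, allowed 5 h at 37 C/5% CO2, dosed by pintool with compounds, positive and negative controls, and imaged for fluorescence across 40 h.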
# [4] = qHTS RealTime-Glo MT Cell Viability Assay in HepG2 cells - 16 hour (AID 1224885); further: nearly all actives have a fitted effect of over 50% in size
# Outline: (§4)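 Cell number in HepG2 cultures estimated from NanoLuc luminescence generated by metabolic reduction of a prosubstrate by living cells. The homogeneous, nonlytic format allowed repeated reads at 0, 8, 16, 24, 32 and 40 h of compound exposure.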
# [5] = qHTS RealTime-Glo MT Cell Viability Assay in HEK293 cells - 8 hour (AID 1224887); further: nearly all actives have a fitted effect of over 50% in size; further: potency means the concentration at half of the fitted maximal effect
# Outline: as §1
# [6] = qHTS RealTime-Glo MT Cell Viability Assay in HepG2 cells - 0 hour (AID 1224889); further: nearly all actives have a fitted effect of over 50% in size; further: potency means the concentration at half of the fitted maximal effect
# Outline: as §4
# [7] = qHTS assay to identify small molecule antagonists of the estrogen receptor alpha (ER-alpha) signaling pathway using the BG1 cell line in the presence of 0.1 nM 17-beta-estradiol - cell viability counter screen (AID 1259241); further: nearly all actives have a fitted effect of over 40% in size
# Outline: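 Cells were plated and left 24 hr, compounds in DMSO were pinned in, 17beta-estradiol was added to 0.1 nM final, and after 22 hr CellTiter-Fluor reagent was added for 30 min before fluorescence was read.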
# [8] = qHTS assay to identify small molecule antagonists of the androgen receptor (AR) signaling pathway using the MDA cell line in the presence of 0.5 nM R1881 - cell viability counter screen (AID 1259242); further: nearly all actives have a fitted effect of over 45% in size
# Outline: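 Viability of MDA-kb2 cells was multiplexed with the luciferase AR readout; after 16 hr with compounds and R1881 at 0.5 nM final, CellTiter-Fluor fluorescence was recorded.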
# [9] = molecular target: Estrogen receptor (Homo sapiens) (UniProt P03372); experiment: qHTS assay to identify small molecule antagonists of the estrogen receptor alpha (ER-alpha) signaling pathway using the BG1 cell line in the presence of 0.1 nM 17-beta-estradiol (AID 1259244); further: nearly all actives have a fitted effect of over 50% in size; further: potency means the concentration at half of the fitted maximal effect
# Outline: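 Estradiol at 0.1 nM (final) stimulates the endogenous ER-alpha of VM7Luc4E2 cells carrying an ERE-driven luciferase; compounds are co-incubated 22 h at 37C and luciferase output quantified by luminescence.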
# [10] = qHTS assay to identify small molecule phospholipidosis (PLD) inducers (AID 1259344; active means well fitted curve in the direction sought with a large enough effect; an effect the other way counts as inactive or inconclusive)
# Outline: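 HepG2 cells, 900/well, treated with compound plus LipidTOX Red for 24 h at 37 C; amiodarone positive and DMSO negative controls. Fixed with paraformaldehyde/Hoechst, then high-content imaging scored LipidTOX pit count and integrated intensity per well and per cell.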
# [11] = qHTS assay to identify small molecule agonists of the sonic hedgehog signaling (Shh) pathway - cell viability counter screen (AID 1259366); further: nearly all actives have a fitted effect of over 50% in size
# Outline: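 Cells are plated at 2,000 per well and left 4hr at 37C, 5% CO2 before compound addition. After 23hr of treatment, CellTiter-Fluor reagent is added for 1hr at 37C and fluorescence is measured.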
# [12] = qHTS RealTime-Glo MT Cell Viability Assay in HEK293 cells - 24 hour (AID 1224886); further: nearly all actives have a fitted effect of over 50% in size; further: potency means the concentration at half of the fitted maximal effect
# Outline: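 Homogeneous bioluminescent viability format in HEK293 cells (600 cells/well). Following 5 h at 37 C/5% CO2, 23 nL compound was pintooled; the signal was measured repeatedly during 40 h incubation.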
# [13] = A CellTox Green Cytotoxicity Assay to monitor cytotoxicity in HEK293 cells - 16 hour (AID 1224888); further: nearly all actives have a fitted effect of over 35% in size
# Outline: as §2
# [14] = qHTS assay to identify small molecule HDAC inhibitors (AID 1259364); further: potency means the concentration at half of the fitted maximal effect;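 further: wild-type HCT-116 cells with endogenous class I/II HDAC activity; nearly all actives have a fitted effect of over 45% in size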
# Outline: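 Read-out: luminescence of HDAC-Glo I/II reagent, 30 min RT, reflecting class I/II deacetylase activity in whole HCT-116 cells pre-exposed 2 h to DMSO-dissolved compounds.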
# [15] = qHTS assay to identify small molecule HDAC inhibitors - cell viability counter screen (AID 1259365)
# Outline: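 Counter screen in wild-type HCT-116 cells: compounds dissolved in DMSO are pin-transferred onto overnight-plated cells and left 2hr at 37C. ATP-based CellTiter-Glo luminescence then measures viable cells.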
# [16] = qHTS assay to identify small molecule antagonists of the sonic hedgehog signaling (Shh) pathway - cell viability counter screen (AID 1259367); further: nearly all actives have a fitted effect of over 55% in size; further: potency means the concentration at half of the fitted maximal effect
# Outline: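 NIH/3T3-derived Gli1-Luc reporter cells, 2,000/well, plated 4 hr before compound addition, then stimulated with conditioned medium for 24 hr at 37C. Viability measured in the same wells by CellTiter-Fluor fluorescence, reagent added at 23 hr for 1 hr.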
# [17] = A CellTox Green Cytotoxicity Assay to monitor cytotoxicity in HEK293 cells - 8 hour (AID 1224884); further: nearly all actives have a fitted effect of over 35% in size
# Outline: as §2
# [18] = A CellTox Green Cytotoxicity Assay to monitor cytotoxicity in HepG2 cells - 8 hour (AID 1224890); further: nearly all actives have a fitted effect of over 45% in size
# Outline: as §3
# [19] = A CellTox Green Cytotoxicity Assay to monitor cytotoxicity in HepG2 cells - 32 hour (AID 1224883); further: nearly all actives have a fitted effect of over 50% in size; further: potency means the concentration at half of the fitted maximal effect
# Outline: as §3
# [20] = molecular target: Androgen receptor (Homo sapiens) (UniProt P10275); experiment: qHTS assay to identify small molecule antagonists of the androgen receptor (AR) signaling pathway using the MDA cell line in the presence of 0.5 nM R1881 (AID 1259243); further: nearly all actives have a fitted effect of over 50% in size; further: potency means the concentration at half of the fitted maximal effect
# Outline: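 Reporter cells cultured without CO2 receive test chemicals, then 0.5 nM R1881 final; after 16 hr at 37C, ONE-Glo is added and light output recorded.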
# Sequence of Estrogen receptor (Homo sapiens) (P03372 whole entry, looked up): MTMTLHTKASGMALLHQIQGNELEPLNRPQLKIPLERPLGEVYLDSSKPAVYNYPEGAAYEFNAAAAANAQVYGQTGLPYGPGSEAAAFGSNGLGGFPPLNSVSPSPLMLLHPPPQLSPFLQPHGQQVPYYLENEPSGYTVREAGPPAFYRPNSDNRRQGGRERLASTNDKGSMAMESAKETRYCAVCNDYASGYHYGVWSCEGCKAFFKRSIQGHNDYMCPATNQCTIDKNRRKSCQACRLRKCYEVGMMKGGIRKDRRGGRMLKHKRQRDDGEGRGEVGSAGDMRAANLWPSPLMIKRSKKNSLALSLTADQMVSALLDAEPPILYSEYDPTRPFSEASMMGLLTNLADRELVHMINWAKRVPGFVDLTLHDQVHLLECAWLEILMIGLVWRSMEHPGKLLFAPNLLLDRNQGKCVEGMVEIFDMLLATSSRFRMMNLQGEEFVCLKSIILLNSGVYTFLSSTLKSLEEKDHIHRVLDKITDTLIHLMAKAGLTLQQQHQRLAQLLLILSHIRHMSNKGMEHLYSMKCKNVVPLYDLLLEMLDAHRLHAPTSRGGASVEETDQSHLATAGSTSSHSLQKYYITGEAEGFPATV
# Sequence of Androgen receptor (Homo sapiens) (P10275 whole entry, looked up): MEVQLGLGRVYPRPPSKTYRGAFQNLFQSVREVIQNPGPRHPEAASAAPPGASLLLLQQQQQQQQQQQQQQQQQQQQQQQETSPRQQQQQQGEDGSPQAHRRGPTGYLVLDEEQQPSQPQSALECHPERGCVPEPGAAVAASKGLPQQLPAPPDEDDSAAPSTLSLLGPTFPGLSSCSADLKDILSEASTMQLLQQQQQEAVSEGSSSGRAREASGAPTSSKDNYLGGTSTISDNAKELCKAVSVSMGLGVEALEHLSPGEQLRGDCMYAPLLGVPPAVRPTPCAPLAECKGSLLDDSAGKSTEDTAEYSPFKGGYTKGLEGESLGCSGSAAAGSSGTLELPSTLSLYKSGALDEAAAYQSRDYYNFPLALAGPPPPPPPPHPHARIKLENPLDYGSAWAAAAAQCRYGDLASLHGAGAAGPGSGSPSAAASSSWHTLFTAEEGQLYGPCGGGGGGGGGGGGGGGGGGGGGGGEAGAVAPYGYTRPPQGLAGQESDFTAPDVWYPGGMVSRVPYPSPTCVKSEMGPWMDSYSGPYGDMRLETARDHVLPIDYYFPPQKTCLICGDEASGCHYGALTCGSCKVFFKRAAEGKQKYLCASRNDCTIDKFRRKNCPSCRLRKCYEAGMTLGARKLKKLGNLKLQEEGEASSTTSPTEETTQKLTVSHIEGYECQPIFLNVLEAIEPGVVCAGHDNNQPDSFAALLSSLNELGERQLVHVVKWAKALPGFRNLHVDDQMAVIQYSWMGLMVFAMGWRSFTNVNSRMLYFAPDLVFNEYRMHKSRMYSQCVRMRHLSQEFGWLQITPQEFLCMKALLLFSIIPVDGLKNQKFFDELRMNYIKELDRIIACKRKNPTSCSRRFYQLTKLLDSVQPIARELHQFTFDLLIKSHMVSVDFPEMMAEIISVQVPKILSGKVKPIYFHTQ
SMILES,Potency [1],Potency [2],Potency [3],Potency [4],Potency [5],Potency [6],Potency [7],Potency [8],Potency [9],Potency [10],Potency [11],Potency [12],Potency [13],Potency [14],Potency [15],Potency [16],Potency [17],Potency [18],Potency [19],Potency [20]
CCCCN1CCCC1C(=O)Nc1c(C)cc(C)cc1C (configuration not stated),inactive,16.9 µM (active),23.9 µM (active),inactive,inactive,inactive,inactive,inactive,inactive,inactive,inactive,–,–,–,–,–,–,–,–,–
O=C1c2ccccc2C(=O)C1c1nc2ccccc2c(Br)c1O,inactive,inactive,inactive,inactive,inactive,inactive,inactive,–,inactive,–,inactive,inactive,inactive,27.3 µM (active),inactive,inactive,–,–,–,–
CS(=O)(=O)c1ccc(-c2cn3ccccc3n2)cc1,inactive,inactive,inactive,–,–,inactive,inactive,inactive,inactive,–,inactive,–,inactive,–,–,–,inactive,inactive,–,–
CC(CC1c2ccccc2CCc2ccccc21)CN(C)C (configuration not stated),inactive,inactive,inactive,–,inactive,inactive,–,–,–,–,inactive,inactive,inactive,inactive,inactive,inactive,inactive,inactive,–,–
CC(C)=CCC/C(C)=C/CC/C(C)=C/C(=O)OCC(=O)[C@@]1(O)CC[C@H]2[C@@H]3CCC4=CC(=O)C=C[C@]4(C)[C@H]3[C@@H](O)C[C@@]21C,inactive,inactive,inactive,–,6.01 µM (active),inactive,–,–,26.6 µM (active),–,inactive,4.25 µM (active),inactive,inactive,inactive,inactive,–,inactive,inactive,inactive
Oc1c(I)cc(I)c2cccnc12,inactive,inactive,inactive,–,inactive,inactive,–,inactive,–,inactive,inactive,–,–,inactive,inactive,inactive,–,inactive,inactive,–
CCOc1ccccc1O[C@H](c1ccccc1)[C@H]1CNCCO1,inactive,inactive,inactive,–,inactive,–,inactive,inactive,inactive,inactive,–,inactive,inactive,inactive,inactive,–,inactive,inactive,–,–
O=Cc1c2ccccc2c(Cl)c2ccccc12,inactive,inactive,inactive,inactive,inactive,–,–,inactive,inactive,–,inactive,–,inactive,inactive,inactive,inactive,–,inactive,inactive,–
CC(CN(C)C)C(C)(O)Cc1ccc(Cl)cc1 (configuration not stated),inactive,inactive,–,inactive,inactive,inactive,–,inactive,inactive,inactive,inactive,inactive,inactive,inactive,inactive,inactive,inactive,–,inactive,inactive
CC(=O)OCC[N+](C)(C)C,inactive,inactive,inactive,–,inactive,inactive,inactive,inactive,–,inactive,inactive,inactive,inactive,–,inactive,inactive,–,inactive,inactive,–
CC(C)C(O)(c1ccc(OC(F)(F)F)cc1)c1cncnc1 (configuration not stated),inactive,inactive,inactive,inactive,inactive,inactive,–,inactive,–,–,inactive,–,inactive,inactive,inactive,inactive,–,inactive,inactive,–
O=C1Cc2ccccc2N1c1c(Cl)cccc1Cl,inactive,inactive,inactive,–,–,inactive,inactive,inactive,61.1 µM (active),–,inactive,38.9 µM (active),inactive,–,inactive,inactive,inactive,inactive,–,24.3 µM (active)
CC=C(Cl)Cl,inactive,–,inactive,inactive,inactive,inactive,inactive,inactive,inactive,–,inactive,inactive,–,inactive,inactive,inactive,inactive,inactive,inactive,–
CC[C@]1(O)C[C@H]2CN(CCc3c([nH]c4ccccc34)[C@@](C(=O)OC)(c3cc4c(cc3OC)N(C=O)[C@H]3[C@@](O)(C(=O)OC)[C@H](OC(C)=O)[C@]5(CC)C=CCN6CC[C@]43[C@@H]65)C2)C1,inactive,inactive,inactive,–,inactive,inactive,inactive,inactive,–,–,–,–,inactive,inactive,inactive,–,inactive,inactive,–,–
Oc1ccc(Cl)c2cccnc12,inactive,inactive,inactive,inactive,inactive,inactive,–,–,21.1 µM (active),inactive,–,inactive,–,inactive,–,3.35 µM (active),inactive,inactive,–,–
NC(=O)c1ccncc1,inactive,inactive,inactive,–,inactive,inactive,inactive,inactive,–,–,inactive,inactive,inactive,inactive,inactive,inactive,–,inactive,inactive,–
COc1ccccc1N1CCN(CC(O)COc2cccc3ccccc23)CC1 (configuration not stated),inactive,inactive,inactive,–,inactive,–,–,inactive,–,inactive,–,–,inactive,inactive,inactive,inactive,–,inactive,26.8 µM (active),–
CC(C)(C)CC(=O)OCC(=O)[C@@]1(O)CC[C@H]2[C@@H]3CCC4=CC(=O)C=C[C@]4(C)[C@H]3[C@@H](O)C[C@@]21C,7.56 µM (active),–,inactive,inactive,–,1.34 µM (active),inactive,inactive,inactive,–,–,21.3 µM (active),–,–,inactive,inactive,inactive,inactive,inactive,–
